Lassa entry inh: inhibitors of Lassa virus binding or cell entry. Lassa virus pseudotype entry inhibition, cell reporter. Potency, µM (series often up to 37.9 µM), inactives show at the top dose activity change, negative = inhibition, most hits filed as inhibitors. actives 1.2% (n = 300,000); calls by dose curve; tested in HEK293 cells; further: potency means the concentration at half of the fitted maximal effect; nearly all actives have a fitted effect of over 50% in size
HCMV inh: inhibitors of human cytomegalovirus | HFF cells, HCMV-luciferase reporter, 72 h; hits give low values | activity change, negative = inhibition, % at 57.5 µM | actives 4.5% (n = 410,000); in the data active means activity change below about -60%; inconclusive means no clear call, values can overlap the other calls; inactive means above about -39%
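Two-dose cell screen: HFF monolayers treated with compounds and infected with luciferase-expressing HCMV at 1 PFU/cell, 72 h at 37C, then lysed for luciferase measurement.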
FMDV antiviral: blocks foot and mouth disease virus; FMDV antiviral cell-based qHTS; Potency, µM (top dose mostly 57.9 µM), inactives show at the top dose activity change, negative = inhibition, actives largely listed as inhibitors; actives 1.2% (n = 410,000); AID 1159524; calls by dose curve; tested in HEK293T cells; further: read-out not given here; potency means the concentration at half of the fitted maximal effect; nearly all actives have a fitted effect of over 45% in size
MARV entry inh: Marburg virus entry inhibition; Marburg virus pseudotyped entry inhibition, cell reporter; Potency, µM (series often up to 37.8 µM), for inactives: top-dose activity change, negative = inhibition, usual class: inhibitors; actives 1.8% (n = 300,000); calls by dose curve; tested in HEK293 cells; further: potency means the concentration at half of the fitted maximal effect
HCV inhibitor: HCV inhibition | Huh7.5.1 HCVcc-Cre infection, luciferase reporter, 44 h | Potency, µM (highest dose often 41.8 µM), for inactives: at the highest dose activity change, negative = inhibition, actives largely listed as inhibitors | actives 3.4% (n = 340,000); active means well fitted inhibition curve with a large enough effect; inconclusive means small, poorly fitted or top-dose-only effect, or another doubt; inactive means no such curve, though single readings can be large or run the other way; further: potency means the concentration at half of the fitted maximal effect
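Cells seeded at 1,000/well and cultured 4 h, then compounds added followed by HCVcc-Cre virus (~0.5 moi). After 44 h further culture, luciferase substrate was added, plates held 15 min at room temperature, and luminescence read for 15 sec.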
An asterisk follows results filed as active; ? = inconclusive; . = no result shown; ! = a repeat was not active; [ ] = another dose, or the depositor's remark. Only some compounds are listed: those with a hit (about 7.9% of all), similar ones and a draw of the others. On the % scale 0 is the no-effect control and ±100 the full control effect.

SMILES | Lassa entry inh | HCMV inh | FMDV antiviral | MARV entry inh | HCV inhibitor
O=C(c1cccs1)N1C[C@@H](n2cc(-c3ccc(F)cc3)nn2)[C@H](O)C[C@@H]1c1ccccc1 | . | -21 | ? | . | .
COc1ccc(-n2c(-c3ccc(Cl)cc3)c[n+]3c2CCCCC3)cc1 | . | -80* | 0% | 3% | -8%
CC(C)Cc1nc(SCc2cccnc2)c2c(=O)n(C)c(=O)n(C)c2n1 | ? | ? | ? | ? | 10µM*
Brc1cc(-c2ccccc2)nc(-c2ccccc2)n1 | -17% | 25 | -5% | 20%[46.1 µM] | 11µM*
COc1cc(CCC(=O)Nc2c(C(=O)N3CCN(c4ccccc4)CC3)oc3ccccc23)on1 | ? | 19 | 31% | -13%[46.1 µM] | -21%
CC(C)c1ccc(Nc2nccc(-c3cnn4ncccc34)n2)cc1 | 11µM* | . | . | . | .
COc1ccc(NC(=O)CCOc2ccccc2F)cc1S(=O)(=O)N1CCCCC1 | ? | -6 | ? | ? | 13µM*
Cc1ccc(C2(C)NC(=O)N(CC(=O)NC3CCCCC3)C2=O)cc1 (stereo not given) | 28% | -33 | 1% | -11%[46.1 µM] | -5%
CC1=C(c2ccc(Cl)cc2)S(=O)(=O)N=C1N1CCC(C(=O)NCCc2ccco2)CC1 | ? | -4 | -13% | . | .
O=c1[nH]c(=O)n(Cc2ccco2)c(O)c1C=NCc1ccc2c(c1)OCO2 | -9% | 34 | 0% | 0% | 0%
Cc1ccccc1CC(=O)Nc1ccc2c(c1)c(=O)n(C)n2-c1ccccc1F | . | ? | 16% | . | .
C/C(=C\C[Si](C)(C)C)CCC=O | . | . | . | -25%[14.2 µM] | .
CCOc1ccc(C(=O)C[n+]2cccc3cc(C)ccc32)cc1 | ? | -81* | -14% | 7.1µM* | ?
NC(=O)c1cccc(-c2ccnc3c2CC(C(=O)Nc2cccc(C(F)(F)F)c2)O3)c1 (stereo not given) | . | -22 | 28µM* | . | .
COC(=O)/C(=C\c1ccc(O)cc1)c1nc2ccccc2[nH]1 | . | 29 | 46% | . | -9%
CCCC(C)NC(=O)CN(c1ccc2c(c1)OCCO2)S(=O)(=O)c1ccccc1 (stereo not given) | . | -5 | -4% | . | -4%
COc1ccc(-c2noc(CCCC(=O)Nc3ccc(C(N)=O)cc3)n2)cc1 | ? | -90* | ? | ? | -2%
CC(C)[C@H](NC(=O)c1ccco1)C(=O)Nc1ccc(OC(F)F)cc1 | 8% | 72 | 0% | 5%[46.1 µM] | -17%
Nc1ncnc(N2CCc3ccccc32)c1[N+](=O)[O-] | 17% | -83* | -16% | 21% | -9%
CCOc1ccc(-c2cc(C(=O)N/N=C/c3cccnc3)c3ccccc3n2)cc1 | ? | -16 | -11% | ? | -25%
CCc1noc(C)c1C(=O)N1CCN(S(=O)(=O)c2ccc(Br)cc2Cl)CC1 | ? | -29 | ? | ? | -23%
CCNc1ccc(C(=O)OCC(=O)NC(C)c2ccccc2)cc1[N+](=O)[O-] (stereo not given) | -3% | -66* | -21% | 4% | ?
Cc1cccc(NC(=O)CSc2nc3ccccc3nc2N2CC(C)OC(C)C2)c1 (stereo not given) | . | -11 | 0% | . | 11µM*
O=C1C(Cl)=C(Nc2ccc(O)cc2)C(=O)c2ccccc21 | 4.5µM* | -99* | 32µM* | ? | ?
Cn1cc(-c2coc3c(C(=O)NCc4cccnc4)cccc23)cn1 | . | -10 | -22% | . | .
SMILES | Lassa entry inh | HCMV inh | FMDV antiviral | MARV entry inh | HCV inhibitor
CC(=O)NC1CC(=O)N(c2ccc3c(c2)OCCO3)C1 (stereo not given) | 1%[46.1 µM] | 11 | -9% | . | .
O=S(=O)(Nc1cccc(S(=O)(=O)N2CCCCC2)c1)c1ccc(Cl)s1 | . | -67* | -25% | . | 11%
O=S(=O)(NCCNc1ncc(C(F)(F)F)cc1Cl)C(F)(F)F | -4% | -71* | -6% | ? | ?
O=S(=O)(/C(=C/c1ccc(C(F)(F)F)cc1)c1nc2ccccc2[nH]1)c1ccccc1 | ? | -104* | ? | 11µM* | 11µM*
CCOc1ccc(NC(=O)NC23CC4CC(CC(C4)C2)C3)cc1 | 11µM* | 0 | 23% | ? | -3%
O=C(Oc1c(-c2ccccc2)oc2ccccc2c1=O)c1ccccc1 | ? | -82* | 21% | -22% | -30%
Cc1ccc(C)c(Cn2nnc3c(=O)[nH]c(C(=O)NCc4ccco4)nc32)c1 | -18%[14.3 µM] | -10 | -11% | -17% | .
COC(=O)c1sc(-c2ccccc2)cc1NC(C)=O | 1% | 47 | -17% | ? | 8.9µM*
CCCCn1nnnc1C(C1CC1)N1C(=O)C(=O)c2ccccc21 (stereo not given) | . | -9 | . | . | .
Cc1cnc(NC(=O)CC(C)c2ccccc2)s1 (stereo not given) | 4%[46.1 µM] | -68* | 3% | ? | ?
O=C(CNS(=O)(=O)c1ccccc1)N/N=C/c1ccccc1[N+](=O)[O-] | -8%[46.1 µM] | -65* | -11% | 1%[46.1 µM] | -2%
CCN(C[C@H]1N[C@@](Cc2ccccc2)(C(=O)OC)[C@H]2C(=O)N(C)C(=O)[C@@H]12)S(=O)(=O)c1ccc(C(C)(C)C)cc1 | . | -11 | 0% | . | ?
O=C(CSc1nc2ccc([N+](=O)[O-])cc2[nH]1)NC1CCCCC1 | 4% | -39 | ? | ? | -22%
COc1ccc(C2CC(c3ccccc3)=NN2C(=O)COC(=O)c2nc3nc(C)cc(C)n3n2)cc1 (stereo not given) | -7% | 13 | 4% | 23%[46.1 µM] | 10µM*
Cc1ccc(C(=O)c2cn(Cc3ccc(Cl)cc3)c3nc(C)ccc3c2=O)cc1 | ? | -39 | 1% | -25%[46.1 µM] | .
CCN(CC)CCN(C(=O)C1=COCCO1)c1nc2cc(C)cc(C)c2s1 | -14% | -21 | ? | 11µM* | ?
CN(CC(=O)Nc1cc(Cl)ccc1Cl)C1CCS(=O)(=O)C1 (stereo not given) | . | 11 | -17% | . | -1%
O=C(Nc1ccc(C(=O)c2ccccc2)cc1)c1ccccc1 | ? | 13 | 18% | ? | 2.8µM*
O=C(CSc1nc(C2CC2)nc2ccccc12)Nc1ccccc1N1CCOCC1 | . | -72* | 25µM* | . | ?
CCC(C)c1ccccc1NC(=O)COC(=O)c1ccc2[nH]c3c(c2c1)CCCC3 (stereo not given) | ? | -100* | 28µM* | 2.2µM* | ?
CC=COC(=O)N[C@@H](c1ccccc1)[C@]1(C(C)=O)CCOC1=O | . | . | . | 7%[14.2 µM] | .
COc1ccccc1C1CN(CCNC(=O)c2sccc2Cl)Cc2ccccc2O1 (stereo not given) | . | . | -6% | . | .
CC1(c2ccccc2)NC(=O)N(CC(=O)Nc2nc(-c3ccccn3)cs2)C1=O (stereo not given) | -14% | 4 | 5% | -3% | ?
Cc1nc2cc(NC(=O)[C@@H]3C[C@@H](Sc4ccccn4)CN3C3CCCCCC3)ccc2s1 | . | . | 12% | . | .
O=C(Nc1ccnn1C1CCN(C(=O)c2c(F)cccc2F)CC1)C1CC1 | 4% | 15 | -15% | -2% | 19%
Cc1nn(-c2ccccn2)c2c1C(=O)CC(C)(C)C2N=[N+]=[N-] (stereo not given) | . | -24 | -14% | . | ?
Cn1ncc([N+](=O)[O-])c1C(=O)Nc1ccn(Cc2ccccc2F)n1 | -13%[14.3 µM] | -62* | -19% | 3% | .
